Screens (PubChem)
PRMT1 FP inh – blocks human protein arginine methyltransferase 1 | Q99873 | recombinant PRMT1, activity-based probe fluorescence polarization | inhibition, % at 2.79 µM | 1.3% of 370,000 active;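 active = inhibition above about 21% made by adding two undisclosed values, limit read from the data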
Target sequence (Q99873 whole entry, looked up): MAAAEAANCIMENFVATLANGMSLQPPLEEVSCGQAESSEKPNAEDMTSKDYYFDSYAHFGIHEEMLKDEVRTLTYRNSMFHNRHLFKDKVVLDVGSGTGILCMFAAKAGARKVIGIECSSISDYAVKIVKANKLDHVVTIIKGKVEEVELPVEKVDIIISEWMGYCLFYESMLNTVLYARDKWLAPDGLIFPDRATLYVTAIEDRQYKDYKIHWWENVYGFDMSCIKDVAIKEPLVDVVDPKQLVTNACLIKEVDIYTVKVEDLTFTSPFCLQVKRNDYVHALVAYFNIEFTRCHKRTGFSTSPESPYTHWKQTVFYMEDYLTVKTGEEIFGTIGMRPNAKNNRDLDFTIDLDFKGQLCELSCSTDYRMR
MBD2 inh – blocks human MBD2 binding to methylated DNA. inhibition, % at 4.4 µM. 0.31% of 370,000 active. Q9UBB5. TR-FRET, MBD2 binding to methylated oligonucleotide; in the data active = inhibition above about 13%
LEDGF integ inh – blocks HIV-1 LEDGF/p75-dependent DNA integration; TR-FRET IN-LEDGF/p75 DNA integration, Eu/Cy5; inhibition, % at 3.7 µM; 0.64% of 370,000 active; AID 743269;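 active = inhibition above the screen-wide mean plus 3 SD, cut at about 13% in these data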;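 also: signal is the Cy5 over europium emission ratio at 671 and 618 nm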
UHRF1 binding – human UHRF1 methylated DNA binding inhibitors. inhibition, % at 4.4 µM. AID 687016. UHRF1 binding to methylated oligo, TR-FRET. 0.75% of 370,000 active. Q96T88; in the data active = inhibition above about 21%;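 also: UHRF1 SRA domain binding a hemimethylated CpG hairpin DNA probe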
Of the large screens only hits and unclear results are named; the others gave an inactive call. This is a sample that favours compounds with a hit; in the whole collection about 2.5% have one here.

C[C@@H]1COc2cc(N3CCCC3)ccc2S(=O)(=O)N1	UHRF1 binding 21
Cc1c(N=C2SC(CC(=O)Nc3ccccc3)C(=O)N2CCN2CCOCC2)c(=O)n(-c2ccccc2)n1C (stereo not given)	UHRF1 binding 27.5
Fc1cccc(Cc2c(-c3cccc(Br)c3)nc3c(Cl)cc(C(F)(F)F)cn23)c1	none
Oc1ccccc1Oc1ncc(Br)c(Cl)n1	UHRF1 binding 22
Cc1ccc(Cn2cc(COC(=O)NCCc3c[nH]c4ccccc34)nn2)cc1	none
O=C(CNC(=O)c1cccs1)c1ccc([N+](=O)[O-])cc1	none
Cc1nnc(SCC(=O)Nc2sc3c(c2C(N)=O)CCCC3)[nH]c1=O	none
Cc1ccc(C(=O)COC(=O)CNC(=O)CNC(=O)c2ccc(C)cc2)cc1	none
Cc1cccc(S(=O)(=O)N2C[C@@H](O)COC[C@@H]3O[C@H](CC(=O)NCCCN4CCOCC4)CC[C@H]32)c1	none
O=c1cc(-c2ccc(O)c(O)c2)oc2cc(O)c([C@@H]3O[C@H](CO)[C@@H](O)[C@H](O)[C@H]3O)c(O)c12	LEDGF integ inh 57
O=C(CC(C(=O)O)c1ccc(F)cc1)c1ccc(Cl)cc1 (stereo not given)	none
Cc1cc(C)n2nc(SCCC(=O)NCc3ccccc3)nc2n1	UHRF1 binding 36
c1ccc(CCn2nnnc2CN2CCCc3ccccc32)cc1	PRMT1 FP inh 24.8
O=C(CCCN1C(=O)/C(=C\c2ccccc2)SC1=S)Nc1ccc(O)cc1C(=O)O	none
CC(C)(C)NC(=O)C(c1cccc2ccccc12)n1c(=O)c(-c2ccco2)nc2ccccc21 (stereo not given)	PRMT1 FP inh 22
O=C(Cc1c[nH]c2ccccc12)OCC(=O)c1ccccc1	UHRF1 binding 29
O=C(Nc1cc(S(=O)(=O)N2CCOCC2)ccc1O)c1ccc2c(c1)S(=O)(=O)c1ccccc1C2=O	PRMT1 FP inh 21
Cc1cccc(Cc2ccc(Cl)nn2)c1	none
Cc1ccc(N=C2C(=O)Nc3ccccc32)cc1	none
C/C(Sc1nnc(Cc2ccccc2)o1)=C(\O)c1ccccc1	none
CN1OC[C@@H]2CN(Cc3cc(Cl)cc(Cl)c3)[C@H](c3cccc(Br)c3)C[C@@H]21	none
CC(C)(C)OC(=O)[C@H](Cc1ccccc1)NC(=O)c1[nH]cnc1C(=O)Nc1ccccc1F	none
Cc1ccccc1C(=O)NC1CCCCN(C)C1=O (stereo not given)	none
COc1ccc(-c2nc3c4ccccc4ccn3c2Cc2ccc(C)cc2)cc1OC	none
O=C1CC(=O)NC(SCC(=O)Nc2ccccc2[N+](=O)[O-])=N1	PRMT1 FP inh 28
O=c1c2ccccc2sn1-c1ccccc1	PRMT1 FP inh 95.0
COC(=O)c1sc(NC(=O)/C=C/c2ccc(C)o2)nc1C	none
CCc1nc2c(OCC(=O)c3ccc(Cl)cc3Cl)cccn2c1N(C)C(=O)c1cccs1	none
CCCn1c(N)c(N(CCOC)C(=O)c2ccc(N(C)S(=O)(=O)c3ccc(C)cc3)cc2)c(=O)[nH]c1=O	UHRF1 binding 96
CCN(CC)c1ccc(N=C2C(=O)Nc3ccccc32)cc1	PRMT1 FP inh 30.1
CCCCCSc1nncc(=O)[nH]1	none
Cc1ccc(/C=N/N2CCN(Cc3ccccc3)CC2)o1	none
COc1ccc(C(C)=O)c2c1OCCO2	UHRF1 binding 54
N#C/C(=C\c1cccn1S(=O)(=O)c1ccccc1)S(=O)(=O)c1ccc(F)cc1	none
O=C(COC(=O)Cc1ccccc1F)NCc1ccccc1Cl	none
CC1CCN(S(=O)(=O)c2ccc(C(=O)N3CCCC3C(=O)O)cc2)CC1 (stereo not given)	UHRF1 binding 57
O=C(CSc1nc(=O)n(CCN2CCOCC2)c2c1CCC2)Nc1ccc(OC(F)(F)F)cc1	none
O=C(Nc1ccc(Cc2ccncc2)cc1)c1cccc([N+](=O)[O-])c1	none
CC(=O)OCC1=C(C(=O)O)N2C(=O)C(NC(=O)CC(C)c3ccccc3)C2SC1 (stereo not given)	PRMT1 FP inh 22
Cc1cccc(C(O)c2ncc(-c3ccc4ccccc4c3)[nH]2)c1C (stereo not given)	UHRF1 binding 30
OC(Cc1cccc(Br)c1)c1ncc(-c2ccccc2C(F)(F)F)[nH]1 (stereo not given)	none
O=C(/C=C/c1ccccc1)Oc1ccc(C(=S)N2CCOCC2)cc1	UHRF1 binding 28
Cc1ccccc1NC(=O)C(=Cc1ccc(C(=O)O)cc1)C(=O)Nc1ccccc1C	UHRF1 binding 26
O=C(COc1ccccc1)NC1C(=O)N2C(C(=O)O)=C(Cl)CSC12 (stereo not given)	PRMT1 FP inh 24
COc1ccc2c(c1)-c1nc(/N=C/c3ccc(O)cc3)sc1CC2	PRMT1 FP inh 36
CCCCn1c(N)c(N(C(=O)CSc2nnnn2-c2ccc(C)cc2)C2CCCC2)c(=O)[nH]c1=O	none
O=C1C=C(OCCCl)CC(c2cccc(Cl)c2)O1 (stereo not given)	none
Cc1ccc(NC(=O)CCCn2nc(C)c3c(C)n(-c4ccccc4)nc3c2=O)c(Cl)c1	none
COc1ccc(-c2nc3c(C)cc(Br)cn3c2CC2CCCCC2)cc1OC	UHRF1 binding 23.5
CC(=O)OCC1=C(C(=O)O)N2C(=O)C(NC(=O)CCn3nc(C)c(Cl)c3C)C2SC1 (stereo not given)	PRMT1 FP inh 24
COc1ccc(Cl)cc1NC(=O)CN(C)C(=O)c1cc(-c2ccncc2)nc2ccccc12	LEDGF integ inh 16
O=c1[nH]c(Sc2ccc([N+](=O)[O-])cc2[N+](=O)[O-])nc2ccccc12	PRMT1 FP inh 23
CCCN(C(=O)c1cccc(-n2cccc2)c1)c1c(N)n(Cc2ccccc2)c(=O)[nH]c1=O	UHRF1 binding 26
CCc1nnc(N/N=C/c2c(C)[nH]c3ccccc23)n1N	LEDGF integ inh 68
c1ccc2c(c1)ccn1c(Cc3ccsc3)c(C3CCCCC3)nc21	UHRF1 binding 21.4
CCOC(=O)N1CCN(c2cc(=O)n(-c3ccccc3C)c(=O)[nH]2)CC1	none
C[C@H]1CCC/C=C/[C@@H]2C[C@H](O)C[C@H]2[C@H](O)[C@H](S(=O)c2ccc(O)cc2)CC(=O)O1 (stereo not given in full)	PRMT1 FP inh 73
COc1ccccc1CCNC(=O)CCSc1nc(-c2ccco2)cc(C(F)(F)F)n1	PRMT1 FP inh 22.9
CC1=Nc2ccccc2N=C(NC(=O)c2ccccc2)C1c1ccccc1 (stereo not given)	none
CC(=NCCc1ccccc1)C1=C(O)CCC1=O	UHRF1 binding 45.0
Oc1ccc(O)c(Cc2nc3ccccc3[nH]2)c1	PRMT1 FP inh 30.2
Cc1ccc(S(=O)(=O)NCCNC(=O)C2CCCNC2=O)cc1 (stereo not given)	UHRF1 binding 21
COCC1CCCCN1C(=O)c1cccc(OC2CCN(S(C)(=O)=O)CC2)c1 (stereo not given)	UHRF1 binding 31.3
N#CCN(C(=O)COC(=O)CCCNC(=O)c1ccc(Cl)cc1)c1ccccc1	UHRF1 binding 50
CC1(C(=O)NCCc2c[nH]c3ccccc23)CCN1Cc1ccccc1OC(F)F (stereo not given)	none
Cc1cc(NC(=O)CN2CCN(S(=O)(=O)c3ccc(Cl)cc3)CC2)no1	none
